Experimental findings from PubChem BioAssay (EPA / NIEHS) are described below.

The source made the active and inactive calls. Rule for the calls: active = hit-call score of the fitted dose curve at least 0.9, where 1 is the maximum; inactive = score below 0.9.

A word on the AC50: it is the concentration at which the activity in the assay is half-maximal.

A short description of test [1]: ATG_PBREM_CIS: Attagene CIS-FACTORIAL HepG2 Assay for human Phenobarbital-responsive Enhancer Module (PBREM) (AID 2282955). The note with it: HepG2 PBREM cis-reporter, Attagene multiplexed transcription; actives raise or lower the signal. The method, boiled down: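 Cells were transfected with cis-element reporter units and treated for 24 h, after which RNA was extracted and reporter transcripts measured by RT-PCR and capillary electrophoresis.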

Test [2] concerns the target Paired box protein Pax-6 (Homo sapiens) (UniProt P26367). Put plainly: ATG_Pax6_CIS: Attagene CIS-FACTORIAL HepG2 Assay for human Paired Box 6 (PAX6) (AID 2282956). The note with it: HepG2 CIS-FACTORIAL PAX6 reporter transcription, RNA readout; actives raise or lower the signal. The method, boiled down:
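Values derive from bidirectional curve fitting of reporter mRNA signal relative to DMSO. HepG2 cells bearing transfected cis-regulated MRTUs were exposed for 24 h; transcripts were read by RT-PCR and capillary electrophoresis.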

A short description of test [3]: ATG_PXRE_CIS: Attagene CIS-FACTORIAL HepG2 Assay for human Pregnane X Receptor Element (PXRE) (AID 2282957). To be noted: HepG2 Attagene CIS-FACTORIAL PXRE reporter, mRNA; actives raise or lower the signal. The method, boiled down: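 Read-out: fluorescence of reporter-specific RT-PCR products resolved by capillary electrophoresis, fitted bidirectionally relative to DMSO. Human HepG2 liver cells carried transfected cis-promoter reporter units and were exposed to chemicals for 24 h.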

Test [4] can be described thus: ATG_PPRE_CIS: Attagene CIS-FACTORIAL HepG2 Assay for human Peroxisome Proliferator-activated Response Element (PPRE) (AID 2282958). To be noted: HepG2 PPRE cis-element reporter, Attagene transcription factor profiling; actives raise or lower the signal. The procedure, abridged:
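In this cell-based multiplex, a PPRE cis element drives a reporter sequence in transiently transfected HepG2 cells. Following 24 h treatment, labeled cDNA amplicons are sized and quantified by capillary electrophoresis, with DMSO defining baseline.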

Test [5] can be described thus: ATG_Sox_CIS: Attagene CIS-FACTORIAL HepG2 Assay for human SRY-box transcription factor (SOX) (AID 2282960). To be noted: HepG2 Attagene cis-factorial SOX reporter, mRNA; actives raise or lower the signal. The procedure, abridged:
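Measures mRNA induction of a SOX1-associated reporter in HepG2 after 24 h dosing. Fluorescently labelled RT-PCR fragments are separated by capillary electrophoresis, and gain or loss relative to DMSO control is fitted.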

Test [6] concerns the target Transcription factor Sp1 (Homo sapiens) (UniProt P08047). The experiment in a line: ATG_Sp1_CIS: Attagene CIS-FACTORIAL HepG2 Assay for human Specificity Protein 1 (Sp1) (AID 2282961). The note with it: HepG2 Sp1 cis-reporter transcription, actives raise or lower the signal. The method, boiled down:
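Cells: HepG2, transiently transfected with cis-regulated multiplexed reporters. Exposure: 24 h. Detection: reporter transcripts amplified, fluorescently labeled, restriction-digested and sized by capillary electrophoresis. Analysis: bidirectional fit relative to DMSO.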

The nature of test [7]: ATG_SREBP_CIS: Attagene CIS-FACTORIAL HepG2 Assay for human Sterol Regulatory Element Binding (SREBP) (AID 2282962). The note with it: HepG2 Attagene cis-factorial SREBP reporter, mRNA; actives raise or lower the signal. The procedure, abridged:
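Values derive from bidirectional curve fitting with DMSO as baseline. The underlying measurement is reporter mRNA from cis-element-regulated units in transiently transfected HepG2, quantified by RT-PCR and capillary electrophoresis after 24 h exposure.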

Test [8] concerns the target Signal transducer and activator of transcription 3 (Homo sapiens) (UniProt P40763). Put plainly: ATG_STAT3_CIS: Attagene CIS-FACTORIAL HepG2 Assay for human Signal Transducer and Activator of Transcription 3 (STAT3) (AID 2282963). To be noted: HepG2, Attagene cis-factorial STAT3 reporter transcription; actives raise or lower the signal. The method, boiled down: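 Readout: fluorescent reporter mRNA fragments resolved by capillary electrophoresis. Setup: HepG2 transfected with MRTUs reporting endogenous transcription-factor activity, dosed 24 h. Gain or loss of signal fitted bidirectionally against DMSO control.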

A short description of test [9]: ATG_TA_CIS: Attagene CIS-FACTORIAL HepG2 Assay for human TA Basal Promoter (AID 2282964). The note with it: HepG2 Attagene CIS-factorial TA basal promoter reporter; actives raise or lower the signal. The procedure, abridged: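 Fluorescence from labelled RT-PCR reporter fragments, separated by capillary electrophoresis, gives the signal. Cells: HepG2 transiently carrying multiple reporter units, 24 h chemical dosing. Gain or loss relative to DMSO.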

Test [10] is described as follows: ATG_RORE_CIS: Attagene CIS-FACTORIAL HepG2 Assay for human RAR-related Orphan Receptor Element (RORE) (AID 2282959). To be noted: HepG2 Attagene cis-factorial RORE reporter, mRNA; actives raise or lower the signal. The procedure, abridged: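 Endogenous factor activity at a cis response element is read as reporter transcript levels in HepG2 cells, 24 h post-dose. Transcripts are quantified by RT-PCR with capillary electrophoresis, and data fitted in both directions against DMSO.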

Signal transducer and activator of transcription 3 (Homo sapiens), sequence (P40763 whole entry, looked up, the tested form may be a part): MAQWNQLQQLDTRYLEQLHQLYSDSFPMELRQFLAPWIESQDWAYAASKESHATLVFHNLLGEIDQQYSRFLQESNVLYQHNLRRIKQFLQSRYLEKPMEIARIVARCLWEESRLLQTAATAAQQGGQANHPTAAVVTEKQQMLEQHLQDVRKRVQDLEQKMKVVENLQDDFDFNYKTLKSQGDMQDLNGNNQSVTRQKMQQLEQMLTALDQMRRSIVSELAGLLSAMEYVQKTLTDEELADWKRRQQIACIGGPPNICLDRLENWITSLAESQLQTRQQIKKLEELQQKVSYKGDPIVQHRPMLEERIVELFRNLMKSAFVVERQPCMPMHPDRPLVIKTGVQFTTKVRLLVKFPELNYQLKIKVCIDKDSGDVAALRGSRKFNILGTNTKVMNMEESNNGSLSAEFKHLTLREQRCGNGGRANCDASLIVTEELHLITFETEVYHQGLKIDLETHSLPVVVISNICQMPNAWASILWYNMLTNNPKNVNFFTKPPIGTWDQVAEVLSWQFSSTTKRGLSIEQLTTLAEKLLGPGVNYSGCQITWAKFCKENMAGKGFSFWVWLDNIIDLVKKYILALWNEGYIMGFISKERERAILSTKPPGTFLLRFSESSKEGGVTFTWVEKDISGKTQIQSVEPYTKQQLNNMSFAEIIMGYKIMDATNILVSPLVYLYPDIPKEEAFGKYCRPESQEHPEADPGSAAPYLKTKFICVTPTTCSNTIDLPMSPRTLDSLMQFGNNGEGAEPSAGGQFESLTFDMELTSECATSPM
Paired box protein Pax-6 (Homo sapiens), sequence (P26367 whole entry, looked up): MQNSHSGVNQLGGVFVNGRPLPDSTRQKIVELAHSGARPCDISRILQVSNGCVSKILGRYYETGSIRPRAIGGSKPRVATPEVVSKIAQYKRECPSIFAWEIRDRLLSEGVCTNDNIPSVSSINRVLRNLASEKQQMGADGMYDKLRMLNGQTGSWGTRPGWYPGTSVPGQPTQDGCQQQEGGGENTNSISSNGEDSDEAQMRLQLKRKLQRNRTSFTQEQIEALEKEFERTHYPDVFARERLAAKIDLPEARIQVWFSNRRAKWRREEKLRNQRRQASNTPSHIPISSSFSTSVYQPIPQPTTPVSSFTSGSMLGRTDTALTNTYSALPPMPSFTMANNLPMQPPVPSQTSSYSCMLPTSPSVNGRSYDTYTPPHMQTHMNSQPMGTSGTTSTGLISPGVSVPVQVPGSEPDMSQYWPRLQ
Transcription factor Sp1 (Homo sapiens), sequence (P08047 whole entry, looked up): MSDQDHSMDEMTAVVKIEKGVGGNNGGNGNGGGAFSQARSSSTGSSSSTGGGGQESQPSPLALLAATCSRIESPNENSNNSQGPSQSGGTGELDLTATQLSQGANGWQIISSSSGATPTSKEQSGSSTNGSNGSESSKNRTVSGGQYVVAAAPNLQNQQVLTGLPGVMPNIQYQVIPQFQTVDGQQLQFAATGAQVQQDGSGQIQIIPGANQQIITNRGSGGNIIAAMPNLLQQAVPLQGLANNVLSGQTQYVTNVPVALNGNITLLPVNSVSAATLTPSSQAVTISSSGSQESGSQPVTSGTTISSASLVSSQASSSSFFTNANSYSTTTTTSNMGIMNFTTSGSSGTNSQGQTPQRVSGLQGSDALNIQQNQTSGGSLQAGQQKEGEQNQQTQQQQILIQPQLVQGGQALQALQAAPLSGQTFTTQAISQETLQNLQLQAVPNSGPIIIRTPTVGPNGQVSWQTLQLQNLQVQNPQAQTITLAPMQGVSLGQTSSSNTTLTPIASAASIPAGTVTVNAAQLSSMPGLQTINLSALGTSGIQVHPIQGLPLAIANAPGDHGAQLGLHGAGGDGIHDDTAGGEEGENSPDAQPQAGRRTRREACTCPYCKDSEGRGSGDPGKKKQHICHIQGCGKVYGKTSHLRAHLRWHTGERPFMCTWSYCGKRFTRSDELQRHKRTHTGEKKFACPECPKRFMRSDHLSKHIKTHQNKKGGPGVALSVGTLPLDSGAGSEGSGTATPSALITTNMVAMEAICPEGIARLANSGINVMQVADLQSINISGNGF

Consider `[O-]/[N+](=N\O)c1ccccc1`, for which the result in test [1], in test [2], in [4], in test [5], in [6] and in test [7] was inactive. For the same compound, the compound was called inactive in test [8] and in [9]. Further, in test [3], the AC50 is 26.6 µM (active).
As for `CCC(C)(C)C1CCC(OC)CC1` (centres undefined), the outcome in test [1], in [2], in test [4], in test [10], in test [5] and in test [6] was inactive. Moreover, the result in [7], in [8] and in test [9] was inactive. In addition, in test [3], the AC50 was 3.33 µM (active).
With `NC(=O)c1cnccn1`, the outcome in [1], in test [2], in [3], in test [4], in test [10] and in [5] was inactive. Further, the call in [6], in test [7], in [8] and in test [9] was inactive.
Consider `CCCc1ccc(N)cc1`, for which the outcome in [1], in [2], in test [3], in test [4], in test [10] and in test [5] was inactive. Also, the compound was classed as inactive in test [6], in test [7], in test [8] and in [9].
With `CCCCCCCCCCCCN1CCOCC1`, the outcome in test [1], in [2], in test [3], in [4], in [10] and in [5] was inactive. In addition, the compound was called inactive in test [6], in [7], in [8] and in test [9].
Consider `CCCCCCCC(=O)N(C)C`, for which the outcome in test [1], in test [2], in [4], in test [10], in test [5] and in test [6] was inactive. The call in test [7], in test [8] and in test [9] was inactive. In test [3], the AC50 is 42.4 µM (active).
On to `CCCCCCCCOS(=O)(=O)O`, for which the result in test [1], in [2], in test [3], in test [10], in [5] and in test [6] was inactive. Moreover, the result in [7], in test [8] and in test [9] was inactive. Also, the AC50 in [4] was 31.3 µM (active).
`Cc1cc(O)c(C)c(C)c1O`: the outcome in test [1], in test [2], in test [4], in test [10], in test [5] and in test [6] was inactive. Besides, the outcome in [7], in [8] and in test [9] was inactive. For the same compound, the AC50 in [3] is 9.14 µM (active).
Take `CC(=O)OC(C)(C)C1CC=C(C)CC1` (centres undefined): the result in [1], in [2], in test [4], in test [10], in [5] and in test [6] was inactive. Moreover, the compound was classed as inactive in test [7], in test [8] and in test [9]. Besides, the AC50 in [3] is 36.9 µM (active).
`CCCCCC(=O)O[C@]1(C(C)=O)CC[C@H]2[C@@H]3CCC4=CC(=O)CC[C@]4(C)[C@H]3CC[C@@]21C`: the outcome in [1], in [4], in [10] and in test [6] was inactive. The AC50 was 22.8 µM (active) in test [2]; 0.239 µM (active) in test [3]; 59.6 µM (active) in test [5]; 33.2 µM (active) in test [7]; 33.2 µM (active) in test [8]; 60 µM (active) in [9].
Turning to `C=C/C(C)=C/C/C=C(\C)CCC=C(C)C`, the result in test [1], in test [2], in test [4], in test [10], in [5] and in test [6] was inactive. The result in test [7], in test [8] and in test [9] was inactive. The AC50 in test [3] is 3.8 µM (active).
Consider `NCCN1CCNCC1`, for which the result in [1], in test [2], in test [3], in [4], in [10] and in test [5] was inactive. Besides, the outcome in test [6], in test [7], in [8] and in test [9] was inactive.
As to `C=CCOC(=O)/C=C\C(=O)OCC=C`, the outcome in test [1], in test [4], in test [6], in test [7], in test [8] and in test [9] was inactive. For the same compound, the AC50 in test [2] is 26 µM (active); in test [3], 20.1 µM (active); in [10], 11.3 µM (active); in test [5], 27.6 µM (active).
For the compound `Brc1cc(Br)cc(Br)c1`, the outcome in test [1], in test [2], in test [4], in test [10], in test [5] and in test [6] was inactive. The outcome in test [7], in [8] and in test [9] was inactive. In addition, in test [3], the AC50 is 100 µM (active).
Take `CCCc1ccc(O)cc1`: the result in test [1], in [2], in [3], in [4], in test [10] and in test [5] was inactive. Moreover, the result in test [6], in test [7], in [8] and in test [9] was inactive.
